In PubChem BioAssay (NCI) one finds growth data, which are given here for 40 compounds.

About 83,000 compounds went through this panel and 20% of them were active in at least one assay; those are over-represented in the sample as a whole.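 A percent growth of 40 corresponds to 60% growth inhibition; 0 means no net growth; -100 means all cells died. Active threshold: below 10.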 Values without a mark were called inactive. The source made the active and inactive calls.

In this experiment the test system is RPMI-8226 leukemia. Briefly: NCI-60 one-dose screen, 48 h (100 = growth as untreated, 0 = no growth, -100 = all killed). The conditions noted are these: 10 µM unless noted. How it is done:
Growth inhibition of the RPMI-8226 human tumor cell line is measured as a screen for anti-cancer activity. Cells are grown in 96 well plates and exposed to the test compound for 48 hours. Compounds are tested at a single concentration, which is 10^-5 M for most compounds. The reported endpoint is percent growth (GI% or GIPRCNT), where numbers from 0 - 100% represent growth inhibition, and numbers from -100% - 0 represent cell death. For example, a value of 40 represents 60% growth inhibition. A value of 0 means no net growth occurred over the course of the experiment. A value of -40 indicates 40% of cells at the beginning of the experiment died by the end of the experiment. A value of -100 means all cells are dead at the end of the experiment.
NCI-60 Human Tumor Cell Lines Screen was performed using the standard one-dose NCI protocol, which is described in more detail at https://dtp.cancer.gov/discovery_development/nci-60/default.htm.
Compounds with GIPRCNT values below 10 were considered active. Activity score was based on GIPRCNT using the following formula: […]
Score is 0 for GIPRCNT values of 100 or above, 50 for GIPRCNT values of 0, and 100 for GIPRCNT values of -100.
For the compound `O=c1cc/c(=N\Nc2ccccc2)c(=O)/c1=N/Nc1ccccc1`, the growth is 18.9%.

In the case of `COc1ccc(/C=N\NC(=O)CN2CCN(c3cc4c(cc3F)c(=O)c(C(=O)N/N=C/c3ccc(OC)c(OC)c3)cn4C3CC3)CC2)cc1OC`, the growth is 4.84% (active).

For the compound `Clc1cc(Cl)c2nc(-c3ccc(-c4ccc(/C=N/NC5=NCCN5)cc4)s3)cn2c1`, the growth is 37.6%.

As to `N#C/C(=C1C=C/C(=N/O)C(Cl)=C/1)c1ccc(Cl)cc1`, the growth was 20.7%.

In the case of `O=C(NS(=O)(=O)c1ccc2ccccc2c1)n1cc(-c2ccncc2)c(-c2ccc(Cl)c(O)c2)n1`, the growth was 60.2%.

Take `O=C1NN(C(=O)c2ccc(Cl)cc2)C(c2ccccc2)=N/C1=C\c1cn(-c2ccccc2)nc1-c1ccccc1`: the growth was 117%.

For `O=C(Nc1ccncc1)C(=O)c1cn(S(=O)(=O)c2ccc(Br)cc2)c2ccccc12`, the growth is 35%.

`COc1cc(-c2nc(-c3nc4ccc(Cl)cc4[nH]3)cc3c2[nH]c2ccccc23)cc(OC)c1OC`: the growth is 45.2%.

As for `CN(C)c1ncnc2c1ccn2C1OC(CO)C(O)C1O` (stereo not given), the growth is 83.7%.

In the case of `CC(C)(C)n1cc(-c2ccnc(NCCCNS(=O)(=O)c3ccc(Cl)cc3)c2)c(-c2cccc(O)c2)n1`, the growth was -29.7% (active).

In the case of `CC(C)(C)c1[nH]nc2c1C(c1cc3ccccc3[nH]c1=O)Nc1cc(C(=O)Nc3ccc(Cl)cc3)ccc1N2` (stereo not given), the growth was 42.5%.

For `O=C(Nc1ccc2c(c1)OCO2)C(=O)c1c[nH]c2cc(F)ccc12`, the growth is 64%.

For `CCOC(=O)C1C(=O)C=C(c2ccc(OC)cc2)CC1c1sc(N(C)Cc2ccccc2)nc1Cl` (stereo not given), the growth is 63.9%.

Turning to `O=C(O)C1CCCCN1c1nc(Cl)nc(Cl)n1` (stereo not given), the growth is 109%.

Turning to `O=[N+]([O-])c1ccc(Sc2ncccn2)c([N+](=O)[O-])c1`, the growth is -29.3% (active).

Take `COc1cc(C2C3=C(COC3=O)Nc3cc4c(cc32)CCC4)cc2c1OCO2` (stereo not given): the growth is 23.2%.

`Clc1ccc2c(NC3CCC(NC4CCCCC4)CC3)ccnc2c1` (stereo not given): the growth is 39.4%.

Turning to `COc1ccc(C(=O)N2NC(=O)/C(=C/c3ccc(Br)cc3)N=C2c2ccccc2)cc1`, the growth was 71.7%.

Regarding `CCOC(=O)c1cc(C(=O)c2cc(OC)c(OC)c(OC)c2)n2c1ccc1ccccc12`, the growth was 11.2%.

Take `COc1cc2c(cc1OCCCCCn1c3ccccc3c3ccccc31)N=C[C@@H]1CCCN1C2=O`: the growth is -39.2% (active).

For `CCCCNC(=O)Oc1ccc(/C(=C(\C)c2ccccc2)c2ccc(OCCN(CC)CC)cc2)cc1`, the growth was 49.8%.

For `CCN(CC)c1ccc(C(=N)c2ccc(N(CC)CC)cc2)cc1`, the growth was -32.1% (active).

As to `Cc1ccc(S(=O)(=O)Nc2c(Br)cc(Br)cc2C(N)=O)cc1`, the growth is 95.2%.

Take `Fc1ccc(-c2nc(-c3nc4ncccc4[nH]3)cc3c2[nH]c2ccccc23)cc1F`: the growth is 45.7%.

As to `CN(CCCCCl)P(=O)(OCc1ccc([N+](=O)[O-])o1)C(F)(F)C[C@H](NC(=O)CNC(=O)c1ccc(N=[N+]=[N-])cc1)C(=O)NCCc1ccc(O)cc1` (stereo not given in full), the growth is 87.3%.

For `COc1ccc(NC(=O)CSc2nc(-c3ccc(OC)c(OC)c3)cc(-c3cc(OC)c(OC)c(OC)c3)n2)cc1`, the growth was 78.2%.

Consider `O=S(=O)(c1ccc(OCCO)cc1)c1ccc(OCCO)cc1`, for which the growth is 81%.

For `Brc1cccc(-c2cc(-c3ccc4c(c3)OCCCO4)[nH]n2)c1`, the growth is 57.2% [25 µM].

Turning to `O=[N+]([O-])c1ccc(-c2cn(-c3ccccc3)c(-c3ccccc3)n2)cc1`, the growth was -0.221% (active).

Turning to `COc1ccc(/C=C2\CN(Cc3cn(CCNc4ccnc5cc(Cl)ccc45)nn3)C/C(=C\c3ccc(OC)c(OC)c3)C2=O)cc1OC`, the growth was -1.73% (active).

Turning to `Cc1cc(C(C)(C)C)ccc1S`, the growth is 104%.

In the case of `COc1c2occc2c(OC)c2c(=O)c(-c3cc(-c4ccc(F)cc4)c(C#N)c(N)n3)c(C)oc12`, the growth was 27.3%.

Take `COc1ccc(-c2cn(-c3cccc(C(=O)/C=C/c4cc(OC)c(OC)c(OC)c4)c3)c(=O)[nH]2)cc1OC`: the growth was 6.95% (active).

`O=C(/C=C/c1ccccc1)c1cccc(O)c1`: the growth was -37.8% (active).

Take `COc1ccc(-n2c(-c3ccccc3)c(-c3ccccc3)c3c(SCC(=O)N/N=C/c4ccc(Cl)cc4)ncnc32)cc1`: the growth was 87.4%.

`COc1cc(-c2nn(-c3cccc(NC(=O)c4cccc(C(F)(F)F)c4)c3)cc2-c2ccncc2)ccc1Cl`: the growth is -1.13% (active).

Take `COc1ccc(-c2cnnn2-c2nonc2-n2cccc2)cc1OC`: the growth was 52.2%.

Consider `CCCCN(CCCC)C(=O)CC`, for which the growth was 115%.

For `COc1ccc(-c2nc(/C=N/Nc3cc(C)nc4ccc(Cl)cc34)c(C)o2)cc1`, the growth is -50.8% (active).

In the case of `Cc1ccc(S(=O)(=O)NCCNc2nccc(-c3c(-c4cccc(N)c4)nc4sccn34)n2)cc1`, the growth is 74.7%.
